Holding throughout (experiment): DAPPL (digital affinity profiling via proximity ligation, sequencing); 10 mM Tris-HCl pH 7.5, 50 mM NaCl, 1 mM DTT, 4% glycerol, room temperature, 30 min; GST-TFs on glutathione beads, 16-mer random dsDNA library, 0.1% formaldehyde crosslink after washing; high values mean tight binding
Holding throughout (settings): protein: recombinant; tags: N-terminal GST; dsDNA, one strand shown

The target in one test is T1, ERF (Homo sapiens, UniProt P50548 1-548).
T1 sequence: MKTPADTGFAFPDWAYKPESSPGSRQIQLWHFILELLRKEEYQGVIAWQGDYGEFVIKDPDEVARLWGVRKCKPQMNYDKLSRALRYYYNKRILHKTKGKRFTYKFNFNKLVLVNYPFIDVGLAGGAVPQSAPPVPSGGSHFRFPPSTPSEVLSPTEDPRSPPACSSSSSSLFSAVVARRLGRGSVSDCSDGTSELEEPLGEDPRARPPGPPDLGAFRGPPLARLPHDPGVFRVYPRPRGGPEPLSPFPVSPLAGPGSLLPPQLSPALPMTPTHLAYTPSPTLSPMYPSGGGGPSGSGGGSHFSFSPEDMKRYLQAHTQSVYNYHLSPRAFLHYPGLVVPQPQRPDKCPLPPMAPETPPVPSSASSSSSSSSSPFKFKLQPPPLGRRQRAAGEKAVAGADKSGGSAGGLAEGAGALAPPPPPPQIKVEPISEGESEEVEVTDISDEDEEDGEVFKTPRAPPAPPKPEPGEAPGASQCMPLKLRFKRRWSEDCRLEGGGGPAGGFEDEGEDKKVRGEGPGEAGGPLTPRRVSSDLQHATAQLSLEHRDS
In short, it runs like this: (§1)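 Each value of binding signal is a hexamer's read frequency for a factor divided by the same hexamer's frequency in the tag-only sample. Barcoded, bead-captured GST fusions of human transcription factors made in yeast were pooled with that sample and incubated with 200 nmole of a random double-stranded 16-mer DNA library in Tris/NaCl/DTT/glycerol buffer at room temperature for 30 min. Washing, 0.1% formaldehyde crosslinking, proximity ligation, PCR and Illumina NextSeq500 sequencing followed.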

In the next test the target is T2, ETV3L (Homo sapiens, UniProt Q6ZN32 1-361).
T2 sequence: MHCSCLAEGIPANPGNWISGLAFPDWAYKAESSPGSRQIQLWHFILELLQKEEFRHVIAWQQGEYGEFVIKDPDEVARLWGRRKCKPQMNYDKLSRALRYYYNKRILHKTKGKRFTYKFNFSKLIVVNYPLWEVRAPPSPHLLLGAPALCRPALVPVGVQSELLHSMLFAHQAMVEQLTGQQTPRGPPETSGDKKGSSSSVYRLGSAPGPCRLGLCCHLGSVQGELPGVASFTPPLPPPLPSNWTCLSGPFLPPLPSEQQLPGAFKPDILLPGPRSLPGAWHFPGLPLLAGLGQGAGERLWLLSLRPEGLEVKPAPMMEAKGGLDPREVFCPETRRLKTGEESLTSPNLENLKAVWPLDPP
The gist of the method:
as §1

A further test deals with T3, ETS2 (Homo sapiens, UniProt P15036 1-469).
T3 sequence: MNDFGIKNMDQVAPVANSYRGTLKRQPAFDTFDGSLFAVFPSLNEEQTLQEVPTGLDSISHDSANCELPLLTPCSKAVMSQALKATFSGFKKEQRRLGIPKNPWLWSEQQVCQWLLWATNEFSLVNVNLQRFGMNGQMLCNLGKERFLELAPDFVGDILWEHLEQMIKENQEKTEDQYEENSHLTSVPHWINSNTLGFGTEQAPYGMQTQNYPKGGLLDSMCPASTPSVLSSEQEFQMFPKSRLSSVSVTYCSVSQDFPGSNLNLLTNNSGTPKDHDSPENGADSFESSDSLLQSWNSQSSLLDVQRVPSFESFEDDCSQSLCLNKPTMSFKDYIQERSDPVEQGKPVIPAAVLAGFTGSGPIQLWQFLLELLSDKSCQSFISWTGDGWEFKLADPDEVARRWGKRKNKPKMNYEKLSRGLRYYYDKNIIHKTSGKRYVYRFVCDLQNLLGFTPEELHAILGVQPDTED
In short, it runs like this: as §1

Another test has as its target T4, SPDEF (Homo sapiens, UniProt O95238 1-335).
T4 sequence: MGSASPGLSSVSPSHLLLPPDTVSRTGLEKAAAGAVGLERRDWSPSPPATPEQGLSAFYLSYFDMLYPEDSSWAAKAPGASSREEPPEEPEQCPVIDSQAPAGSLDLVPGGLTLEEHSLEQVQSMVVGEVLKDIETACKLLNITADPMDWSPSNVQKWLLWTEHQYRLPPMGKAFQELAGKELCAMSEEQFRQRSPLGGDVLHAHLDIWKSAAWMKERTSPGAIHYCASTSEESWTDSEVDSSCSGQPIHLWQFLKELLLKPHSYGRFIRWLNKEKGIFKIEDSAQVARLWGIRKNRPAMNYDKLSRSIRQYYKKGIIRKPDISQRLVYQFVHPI
In short, it runs like this: as §1

A further test has as its target T5, ETV7 (Homo sapiens, UniProt Q9Y603 1-341).
T5 sequence: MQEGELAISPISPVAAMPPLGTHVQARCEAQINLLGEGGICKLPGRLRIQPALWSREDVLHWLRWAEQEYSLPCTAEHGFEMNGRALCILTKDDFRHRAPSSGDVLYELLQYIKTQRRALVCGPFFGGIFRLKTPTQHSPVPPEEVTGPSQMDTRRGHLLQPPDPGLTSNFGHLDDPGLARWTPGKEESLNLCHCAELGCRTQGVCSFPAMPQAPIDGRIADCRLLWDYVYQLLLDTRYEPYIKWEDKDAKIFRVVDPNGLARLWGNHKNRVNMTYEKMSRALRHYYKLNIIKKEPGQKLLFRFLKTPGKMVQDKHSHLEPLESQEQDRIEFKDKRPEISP
In short, it runs like this:
as §1

Another test addresses T6, ELF5 (Homo sapiens, UniProt Q9UKW6-2 1-255).
T6 sequence: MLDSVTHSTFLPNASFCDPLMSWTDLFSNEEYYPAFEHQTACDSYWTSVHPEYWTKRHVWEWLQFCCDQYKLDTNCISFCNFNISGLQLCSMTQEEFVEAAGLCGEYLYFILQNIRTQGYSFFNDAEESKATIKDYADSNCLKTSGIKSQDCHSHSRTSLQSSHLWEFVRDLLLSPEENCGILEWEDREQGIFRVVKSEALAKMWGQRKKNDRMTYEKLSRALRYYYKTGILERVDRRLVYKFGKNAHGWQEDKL
In short, it runs like this:
as §1

In a further test the target is T7, ETV3 (Homo sapiens, UniProt P41162-2 1-143).
T7 sequence: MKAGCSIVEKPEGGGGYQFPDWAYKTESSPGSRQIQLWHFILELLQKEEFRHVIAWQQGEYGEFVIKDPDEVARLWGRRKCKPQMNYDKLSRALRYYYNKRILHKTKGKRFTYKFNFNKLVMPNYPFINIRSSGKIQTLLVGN
The gist of the method: as §1

The target in the next test is ETV6 (Homo sapiens, UniProt P41212 1-452). In short, it runs like this: as §1
Chain of ETV6 (P41212 whole entry): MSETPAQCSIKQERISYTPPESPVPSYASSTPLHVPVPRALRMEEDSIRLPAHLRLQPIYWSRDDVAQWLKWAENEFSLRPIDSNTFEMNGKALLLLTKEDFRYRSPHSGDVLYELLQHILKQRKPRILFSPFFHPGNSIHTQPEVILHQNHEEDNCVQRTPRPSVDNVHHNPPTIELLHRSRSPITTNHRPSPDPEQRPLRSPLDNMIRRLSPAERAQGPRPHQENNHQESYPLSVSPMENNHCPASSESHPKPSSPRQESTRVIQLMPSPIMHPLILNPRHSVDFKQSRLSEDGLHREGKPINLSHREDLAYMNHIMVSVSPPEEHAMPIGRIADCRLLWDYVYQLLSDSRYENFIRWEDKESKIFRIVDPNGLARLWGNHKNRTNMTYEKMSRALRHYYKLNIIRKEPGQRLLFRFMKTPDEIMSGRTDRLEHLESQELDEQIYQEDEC

TGCACA: the binding signal with ERF is 1.22 fold enrichment (6-mer frequency, TF over GST control); with ETV3L it was 1.13 fold enrichment (6-mer frequency, TF over GST control); in the test with ETS2, 1.06 fold enrichment (6-mer frequency, TF over GST control); in the test with SPDEF it was 1.21 fold enrichment (6-mer frequency, TF over GST control); with ETV7 it was 1.02 fold enrichment (6-mer frequency, TF over GST control); with ELF5, 1.07 fold enrichment (6-mer frequency, TF over GST control). Further, the binding signal was 1.18 fold enrichment (6-mer frequency, TF over GST control) in the test with ETV3 and 1.06 fold enrichment (6-mer frequency, TF over GST control) in the test with ETV6.
For TCACTA, the binding signal with ERF was 1.24 fold enrichment (6-mer frequency, TF over GST control); with ETV3L, 1.18 fold enrichment (6-mer frequency, TF over GST control); with ETS2 it was 1.25 fold enrichment (6-mer frequency, TF over GST control); with SPDEF, 1.07 fold enrichment (6-mer frequency, TF over GST control); with ETV7, 1.23 fold enrichment (6-mer frequency, TF over GST control); in the test with ELF5, 1.15 fold enrichment (6-mer frequency, TF over GST control). Further, the binding signal with ETV3 was 1.05 fold enrichment (6-mer frequency, TF over GST control); in the test with ETV6 it was 1.06 fold enrichment (6-mer frequency, TF over GST control).
Take TGATAT: the binding signal was 1.02 fold enrichment (6-mer frequency, TF over GST control) with ERF; 1.09 fold enrichment (6-mer frequency, TF over GST control) in the test with ETV3L; 1.12 fold enrichment (6-mer frequency, TF over GST control) with ETS2; 1.18 fold enrichment (6-mer frequency, TF over GST control) in the test with SPDEF; 1.03 fold enrichment (6-mer frequency, TF over GST control) with ETV7; 1.09 fold enrichment (6-mer frequency, TF over GST control) with ELF5. Further, the binding signal was 1.15 fold enrichment (6-mer frequency, TF over GST control) with ETV3 and 1.06 fold enrichment (6-mer frequency, TF over GST control) in the test with ETV6.
CAACCT: the binding signal with ERF was 1.26 fold enrichment (6-mer frequency, TF over GST control); with ETV3L it was 1.13 fold enrichment (6-mer frequency, TF over GST control); with ETS2, 1.2 fold enrichment (6-mer frequency, TF over GST control); in the test with SPDEF, 1.19 fold enrichment (6-mer frequency, TF over GST control); with ETV7 it was 1.09 fold enrichment (6-mer frequency, TF over GST control); with ELF5, 1.2 fold enrichment (6-mer frequency, TF over GST control). Besides, the binding signal is 1.1 fold enrichment (6-mer frequency, TF over GST control) with ETV3 and 1.18 fold enrichment (6-mer frequency, TF over GST control) in the test with ETV6.
ACCGGA: the binding signal in the test with ERF is 2.82 fold enrichment (6-mer frequency, TF over GST control); with ETV3L it was 2.97 fold enrichment (6-mer frequency, TF over GST control); with ETS2, 3.14 fold enrichment (6-mer frequency, TF over GST control); in the test with SPDEF, 4.52 fold enrichment (6-mer frequency, TF over GST control); in the test with ETV7, 2.74 fold enrichment (6-mer frequency, TF over GST control); with ELF5 it was 3.2 fold enrichment (6-mer frequency, TF over GST control). In addition, the binding signal with ETV3 was 3.45 fold enrichment (6-mer frequency, TF over GST control); with ETV6, 3.16 fold enrichment (6-mer frequency, TF over GST control).
Turning to TGACAA, the binding signal with ERF is 1.23 fold enrichment (6-mer frequency, TF over GST control); with ETV3L, 1.34 fold enrichment (6-mer frequency, TF over GST control); in the test with ETS2, 1.27 fold enrichment (6-mer frequency, TF over GST control); with SPDEF, 1.21 fold enrichment (6-mer frequency, TF over GST control); in the test with ETV7, 1.31 fold enrichment (6-mer frequency, TF over GST control); in the test with ELF5, 1.23 fold enrichment (6-mer frequency, TF over GST control). The binding signal with ETV3 was 1.26 fold enrichment (6-mer frequency, TF over GST control); in the test with ETV6, 1.23 fold enrichment (6-mer frequency, TF over GST control).
For the sequence TTAGTA, the binding signal with ERF was 1.17 fold enrichment (6-mer frequency, TF over GST control); in the test with ETV3L, 1.07 fold enrichment (6-mer frequency, TF over GST control); in the test with ETS2 it was 1.09 fold enrichment (6-mer frequency, TF over GST control); in the test with SPDEF it was 1.12 fold enrichment (6-mer frequency, TF over GST control); with ETV7, 1.14 fold enrichment (6-mer frequency, TF over GST control); with ELF5, 1.07 fold enrichment (6-mer frequency, TF over GST control). Also, the binding signal in the test with ETV3 was 1.27 fold enrichment (6-mer frequency, TF over GST control); with ETV6 it was 1.12 fold enrichment (6-mer frequency, TF over GST control).

(Values after article PMC7862700, “An all-to-all approach to the identification of sequence-specific readers for epigenetic DNA modifications on cytosine”.)
